Potency and affinity values are given separately. Inconclusive results are not listed. A call without a number means that no potency is given here. Activity calls are given as the source filed them.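 The calls were made as follows: active = falling signal with fitted half-maximal potency no higher than twice the top valid tested dose; inconclusive = poor fit quality, or flat fit spanning -70% to -30%; inactive = potency over limit, rising signal, or flat fit inside 30%.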
Assay: fungal growth arrest, C. neoformans – Alamar Blue, cherry-picks, dose response (AID 686998)
Conditions: Cryptococcus neoformans growth, 24 h; series mostly up to 35 µM

Row | Compound | outcome
1 | CCNC(=O)C[C@H]1CC[C@H](NC(=O)NC2CCCCC2)[C@@H](CO)O1 | inactive
2 | Cc1cccc(C)c1NC(=O)CN(C)C(=O)C1CCCCC1 | inactive
3 | COc1ccc(CN(C)C[C@H]2Oc3ccc(NC(=O)Nc4ccc(F)cc4)cc3CC(=O)N([C@@H](C)CO)C[C@@H]2C)cc1 | inactive
4 | COc1cccc(S(=O)(=O)Nc2ccc3c(c2)[C@H]2C[C@H](CC(=O)N(C)C)O[C@@H](CO)[C@H]2O3)c1 | inactive
5 | CCCC(=O)N1CCC1(C)C(=O)Nc1ccc(C)cc1 (stereo not given) | inactive
6 | COc1ccc(NC(=S)NCc2ccc(Cl)cc2)c(OC)c1 | inactive
7 | O=C(NCCc1ccccc1)[C@@H]1[C@@H](CO)[C@@H]2Cn3c(cccc3=O)[C@H]1N2C(=O)C1CCC1 | inactive
8 | CC(C)NC(=O)Nc1ccc2c(c1)C(=O)N([C@@H](C)CO)C[C@H](C)[C@@H](CN(C)S(=O)(=O)c1cccs1)OCCCC[C@H](C)O2 | inactive
9 | C[C@H](CO)N1C[C@H](C)[C@H](CN(C)Cc2ccc(-c3ccccc3)cc2)Oc2c(NC(=O)c3ccncc3)cccc2C1=O | inactive
10 | C[C@@H]1CN([C@@H](C)CO)C(=O)c2cc(NS(=O)(=O)c3cn(C)cn3)ccc2O[C@@H](C)CCCCO[C@@H]1CN(C)Cc1ccc(C(F)(F)F)cc1 | inactive
11 | C[C@@H]1CN([C@H](C)CO)S(=O)(=O)c2ccc(C#CC3CC3)cc2O[C@H]1CN(C)CC1CCOCC1 | inactive
12 | C[C@H](O)C#Cc1ccc2c(c1)O[C@H](CN(C)Cc1ccncc1)[C@H](C)CN([C@H](C)CO)S2(=O)=O | inactive
13 | Cc1noc(C)c1NC(=O)N(C)C[C@H]1OCCCC[C@H](C)Oc2ccc(NC(=O)NC(C)C)cc2C(=O)N([C@@H](C)CO)C[C@@H]1C | inactive
14 | CCN(Cc1ccccc1)C(=O)COc1ccccc1 | inactive
15 | COC(=O)C1=C(C)N(Cc2ccc(Br)cc2)C(=S)NC1c1ccc(F)cc1 (stereo not given) | inactive
16 | COc1ccccc1CNC(=S)NCc1ccc(Cl)cc1 | inactive
17 | C[C@H]1CN([C@@H](C)CO)C(=O)Cc2cc(N(C)C)ccc2O[C@@H]1CN(C)C(=O)Nc1ccc(C(F)(F)F)cc1 | inactive
18 | Cc1noc(C)c1S(=O)(=O)Nc1ccc2c(c1)CC(=O)N([C@H](C)CO)C[C@H](C)[C@H](CN(C)S(=O)(=O)c1cccs1)O2 | inactive
19 | CCCNC(=O)C[C@@H]1CC[C@@H]2[C@H](COc3ccc(NC(=O)CCC)cc3C(=O)N2C)O1 | inactive
20 | Cc1cccc(-c2ccc([C@H]3[C@H](CO)N4CCCCN(C(=O)c5ccc6c(c5)OCO6)C[C@@H]34)cc2)c1 | inactive

Row | Compound | outcome
21 | Cc1ccc(CSc2ncnc3c2cnn3-c2ccc(C)cc2)cc1 | inactive
22 | C[C@@H]1CN([C@H](C)CO)C(=O)c2cc(NC(=O)Nc3cccc4ccccc34)ccc2O[C@@H]1CN(C)C(=O)Nc1ccccc1 | inactive
23 | CC(C)CC#Cc1cnc2c(c1)C(=O)N([C@H](C)CO)C[C@H](C)[C@H](CN(C)C(=O)c1cccnc1)O2 | inactive
24 | O=C(CSc1ncnc2c1cnn2-c1ccccc1)Nc1ccc2c(c1)OCO2 | inactive
25 | C[C@@H]1CN([C@@H](C)CO)C(=O)c2cc(NC(=O)Nc3ccccc3)ccc2O[C@@H]1CN(C)C(=O)Nc1cccc2ccccc12 | inactive
26 | O=C(N[C@H]1CC[C@H](CCn2cc(-c3ccccn3)nn2)O[C@H]1CO)c1ccc(F)cc1 | inactive
27 | O=C(Cc1ccccc1)N[C@H]1C=C[C@@H](CC(=O)N2CCOCC2)O[C@@H]1CO | inactive
28 | COCC(=O)NC[C@H]1N[C@H](CO)[C@H]1c1ccc(C2=CCCC2)cc1 | inactive
29 | CCCC(C)(C)C(=O)N1CCC1(C)C(=O)Nc1ccc(C)cc1 (stereo not given) | inactive
30 | Cc1noc(C)c1S(=O)(=O)Nc1ccc2c(c1)C(=O)N([C@@H](C)CO)C[C@@H](C)[C@@H](CN(C)Cc1ccccc1)OCCCC[C@H](C)O2 | inactive
31 | C[C@H](CO)N1C[C@H](C)[C@H](CN(C)C(=O)Nc2cccc3ccccc23)Oc2ccc(NC(=O)Cc3ccccc3)cc2CC1=O | inactive
32 | O=C(C[C@@H]1CC[C@H]2[C@@H](COC[C@H](O)CN2Cc2ccc(Oc3ccccc3)cc2)O1)Nc1nccs1 | inactive
33 | COc1cccc(-c2ccc3c(c2)[C@H]2[C@H](CCN2C(=O)Cc2ccncc2)[C@H](CO)N3C)c1 | inactive
34 | CC(C)NC(=O)N(C)C[C@H]1OCCCC[C@H](C)Oc2ccc(NC(=O)c3ccccc3)cc2C(=O)N([C@@H](C)CO)C[C@@H]1C | inactive
35 | COCCNC(=O)C[C@H]1C[C@@H]2c3cc(NC(=O)C4CCC4)ccc3O[C@@H]2[C@H](CO)O1 | inactive
36 | COc1ccc(C2=Nc3ccccc3NC(=O)C2N(C(=O)c2cc3ccccc3[nH]2)c2ccccc2)cc1 (stereo not given) | inactive
37 | O=C(NCCN1CCCCC1)[C@@H]1N[C@@H]2c3ccc(-c4ccncc4)c(=O)n3C[C@@H]2[C@H]1CO | inactive
38 | COCC(=O)N(C)C[C@H]1Oc2ncc(-c3ccccc3F)cc2C(=O)N([C@@H](C)CO)C[C@H]1C | inactive
39 | C[C@H]1CN([C@@H](C)CO)C(=O)c2cc(NC(=O)Nc3ccc(F)cc3)ccc2O[C@@H]1CN(C)S(C)(=O)=O | inactive
40 | COc1ccc(S(=O)(=O)N[C@H]2C=C[C@H](CC(=O)N3CCC(Cc4ccccc4)CC3)O[C@@H]2CO)cc1 | inactive
